Results from PubChem BioAssay AID1159580 (chemical genetic matrix, 2015).
Screen size: about 5,500 compounds; about 2,000 (36%) were called active. Not shown: some 18% with an inconclusive outcome. The list shows a part of the results. Values without a mark were called inactive. Cut-off read from the data, not from the text of the source: active = normalized growth mostly below about 0.91 (no sharp cut-off); inconclusive = no clear call, values can overlap the other calls; inactive = mostly above about 0.92.

Test: chemical genetic growth profiling, strain panel (AID 1159580);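 note: tested at 20 µM; growth read once vehicle control cultures reached saturation at 30 °C; 1 = growth at the plate median or of vehicle wells; lower values mean less growth of the strain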
Settings: growth OD
[1] = S. cerevisiae deletion strains, locus YAL013W, strain DEP1, stronger effect = lower value
[2] = S. cerevisiae deletion strains, locus YBR229C, strain ROT2, stronger effect = lower value
[3] = S. cerevisiae deletion strains, locus YDL101C, strain DUN1, stronger effect = lower value
[4] = S. cerevisiae deletion strains, locus YDL134C, strain PPH21, stronger effect = lower value
[5] = S. cerevisiae deletion strains, locus YDR150W, strain NUM1, stronger effect = lower value
[6] = S. cerevisiae deletion strains, locus YEL061C, strain CIN8, stronger effect = lower value
[7] = S. cerevisiae deletion strains, locus YGR078C, strain PAC10, stronger effect = lower value
[8] = S. cerevisiae deletion strains, locus YHR030C, strain SLT2, stronger effect = lower value
[9] = S. cerevisiae deletion strains, locus YHR087W, strain rtc3, stronger effect = lower value
[10] = S. cerevisiae deletion strains, locus YJR043C, strain POL32, stronger effect = lower value
[11] = S. cerevisiae deletion strains, locus YJR075W, strain HOC1, stronger effect = lower value
[12] = S. cerevisiae deletion strains, locus YKL190W, strain CNB1, stronger effect = lower value
[13] = S. cerevisiae deletion strains, locus YLR039C, strain RIC1, stronger effect = lower value
[14] = S. cerevisiae deletion strains, locus YLR058C, strain SHM2 (second series), stronger effect = lower value
[15] = S. cerevisiae deletion strains, locus YLR085C, strain ARP6, stronger effect = lower value
[16] = S. cerevisiae deletion strains, locus YLR262C, strain YPT6, stronger effect = lower value
[17] = S. cerevisiae deletion strains, locus YML094W, strain GIM5, stronger effect = lower value
[18] = S. cerevisiae deletion strains, locus YMR219W, strain ESC1, stronger effect = lower value
[19] = S. cerevisiae deletion strains, locus YMR263W, strain SAP30, stronger effect = lower value
[20] = S. cerevisiae deletion strains, locus YMR307W, strain GAS1, stronger effect = lower value
[21] = S. cerevisiae deletion strains, locus YNL153C, strain GIM3, stronger effect = lower value
[22] = S. cerevisiae deletion strains, locus YNL298W, strain CLA4 (second series), stronger effect = lower value
[23] = S. cerevisiae deletion strains, locus YNL322C, strain KRE1, stronger effect = lower value
[24] = S. cerevisiae deletion strains, locus YNR030W, strain Alg12, stronger effect = lower value
[25] = S. cerevisiae deletion strains, locus YPL055C, strain LGE1, stronger effect = lower value
[26] = S. cerevisiae deletion strains, locus YPL241C, strain CIN2, stronger effect = lower value
[27] = S. cerevisiae deletion strains, locus YPR135W, strain CTF4, stronger effect = lower value

N/C(=N/O)c1csc(-c2ccc(F)cc2F)n1
normalized growth [1]: 0.96
normalized growth [2]: 0.978
normalized growth [3]: 1.02
normalized growth [4]: 0.995
normalized growth [5]: 0.968
normalized growth [6]: 1.01
normalized growth [7]: 0.989
normalized growth (S. cerevisiae deletion strains, locus YGR229C, strain SMI1, stronger effect = lower value): 0.995
normalized growth [8]: 0.921
normalized growth [9]: 0.98
normalized growth [10]: 1
normalized growth [11]: 1.02
normalized growth [12]: 0.996
normalized growth [13]: 0.933
normalized growth [14]: 1.01
normalized growth [15]: 1.14
normalized growth [16]: 0.969
normalized growth [17]: 0.933
normalized growth [18]: 0.995
normalized growth [19]: 0.997
normalized growth [20]: 1.25
normalized growth [21]: 0.986
normalized growth [22]: 1.01
normalized growth [23]: 1
normalized growth [24]: 0.983
normalized growth [25]: 0.943
normalized growth [26]: 1
normalized growth [27]: 0.844
normalized growth (S. cerevisiae strains, strain wild type, stronger effect = lower value): 0.991

Cc1ccc(/C(N)=N\O)cc1F
normalized growth [1]: 0.998
normalized growth [2]: 1
normalized growth [3]: 1.01
normalized growth [4]: 0.988
normalized growth [5]: 0.995
normalized growth [6]: 1.01
normalized growth [7]: 1.01
normalized growth [8]: 1.03
normalized growth [9]: 1
normalized growth (S. cerevisiae deletion strains, locus YJL187C, strain SWE1, stronger effect = lower value): 1.02
normalized growth [10]: 1.01
normalized growth [11]: 1.03
normalized growth [12]: 0.988
normalized growth [13]: 1.04
normalized growth [14]: 1.02
normalized growth [15]: 1.32 [resistant] (active)
normalized growth [16]: 0.997
normalized growth [17]: 1
normalized growth [18]: 1
normalized growth [19]: 1
normalized growth [20]: 1.24
normalized growth (S. cerevisiae deletion strains, locus YNL128W, strain TEP1, stronger effect = lower value): 0.975
normalized growth [21]: 1.02
normalized growth [22]: 1.02
normalized growth [23]: 1
normalized growth [24]: 0.989
normalized growth (S. cerevisiae deletion strains, locus YOL006C, strain TOP1, stronger effect = lower value): 1.03
normalized growth [25]: 1.03
normalized growth [26]: 1.1
normalized growth [27]: 1.07
